Counter-ions that a name gives are not always drawn.
Assays:
Assay in all cases: phenotypically active (imaging signature differs from DMSO and reproducible) at any of 0.3-9 uM (binary (1 = active, 0 = inactive)); higher = active
Settings in all cases: treatment time: 24 h
A549-ACTB-RAB5A = tested on: A549-ACTB-RAB5A
How it was run: (§1)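 The reporter lines, fifteen in total and built by gene editing in A549, HepG2 and WPMY1 cells, used BFP for segmentation alongside GFP and RFP/FusionRed markers. Each was treated at 0.3, 1, 3 or 9 µM for 24 h in four wells and then imaged live, with live-cell features normalised to solvent control wells. Deviation meant ≥3 of 4 wells beyond the 95th percentile of control Euclidean distances; reproducibility meant a median replicate Pearson correlation above the 95th percentile of non-replicates. Only conditions meeting both were scored as phenotypically active.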

A549-CANX-COX4 = tested on: A549-CANX-COX4
How it was run: as §1

A549-GM130-SQSTM1 = tested on: A549-GM130-SQSTM1
How it was run: as §1

A549-TP53BP1-CLTA = tested on: A549-TP53BP1-CLTA
How it was run: as §1

A549-TUBA1B-RELA = tested on: A549-TUBA1B-RELA
How it was run: as §1

HepG2-ACTB-RAB5A = tested on: HepG2-ACTB-RAB5A
How it was run: as §1

HepG2-CANX-COX4 = tested on: HepG2-CANX-COX4
How it was run: as §1

HepG2-GM130-SQSTM1 = tested on: HepG2-GM130-SQSTM1
How it was run: as §1

HepG2-TP53BP1-CLTA = tested on: HepG2-TP53BP1-CLTA
How it was run: as §1

HepG2-TUBA1B-RELA = tested on: HepG2-TUBA1B-RELA
How it was run: as §1

WPMY1-ACTB-RAB5A = tested on: WPMY1-ACTB-RAB5A
How it was run: as §1

WPMY1-CANX-COX4 = tested on: WPMY1-CANX-COX4
How it was run: as §1

WPMY1-GM130-SQSTM1 = tested on: WPMY1-GM130-SQSTM1
How it was run: as §1

WPMY1-TP53BP1-CLTA = tested on: WPMY1-TP53BP1-CLTA
How it was run: as §1

WPMY1-TUBA1B-RELA = tested on: WPMY1-TUBA1B-RELA
How it was run: as §1

Measured: phenotypically active

O=C(O)c1cc(=O)c(O)c(C(=O)O)o1 [Meconic acid]
inactive: A549-ACTB-RAB5A 0 | A549-CANX-COX4 0 | A549-GM130-SQSTM1 0 | A549-TP53BP1-CLTA 0 | A549-TUBA1B-RELA 0 | HepG2-ACTB-RAB5A 0 | HepG2-CANX-COX4 0 | HepG2-GM130-SQSTM1 0 | HepG2-TP53BP1-CLTA 0 | HepG2-TUBA1B-RELA 0 | WPMY1-ACTB-RAB5A 0 | WPMY1-CANX-COX4 0 | WPMY1-GM130-SQSTM1 0 | WPMY1-TP53BP1-CLTA 0 | WPMY1-TUBA1B-RELA 0

c1ccc2c(c1)CN1CCCC1=N2 [Desoxypeganine Hydrochloride]
inactive: A549-ACTB-RAB5A 0 | A549-CANX-COX4 0 | A549-GM130-SQSTM1 0 | A549-TP53BP1-CLTA 0 | A549-TUBA1B-RELA 0 | HepG2-ACTB-RAB5A 0 | HepG2-CANX-COX4 0 | HepG2-GM130-SQSTM1 0 | HepG2-TP53BP1-CLTA 0 | HepG2-TUBA1B-RELA 0 | WPMY1-ACTB-RAB5A 0 | WPMY1-CANX-COX4 0 | WPMY1-GM130-SQSTM1 0 | WPMY1-TP53BP1-CLTA 0 | WPMY1-TUBA1B-RELA 0

COc1ccc(C(=O)C2CCN(CC(=O)N(Cc3nc4c(c(=O)[nH]3)COCC4)CC3CC3)CC2)cc1
inactive: A549-ACTB-RAB5A 0 | A549-CANX-COX4 0 | A549-GM130-SQSTM1 0 | A549-TP53BP1-CLTA 0 | A549-TUBA1B-RELA 0 | HepG2-ACTB-RAB5A 0 | HepG2-CANX-COX4 0 | HepG2-GM130-SQSTM1 0 | HepG2-TP53BP1-CLTA 0 | HepG2-TUBA1B-RELA 0 | WPMY1-ACTB-RAB5A 0 | WPMY1-CANX-COX4 0 | WPMY1-GM130-SQSTM1 0 | WPMY1-TP53BP1-CLTA 0 | WPMY1-TUBA1B-RELA 0

CN(C)CC/C=C1\c2ccccc2COc2ccc(CC(=O)O)cc21 [olopatadine]
inactive: A549-ACTB-RAB5A 0 | A549-CANX-COX4 0 | A549-GM130-SQSTM1 0 | A549-TP53BP1-CLTA 0 | A549-TUBA1B-RELA 0 | HepG2-ACTB-RAB5A 0 | HepG2-CANX-COX4 0 | HepG2-GM130-SQSTM1 0 | HepG2-TP53BP1-CLTA 0 | HepG2-TUBA1B-RELA 0 | WPMY1-ACTB-RAB5A 0 | WPMY1-CANX-COX4 0 | WPMY1-GM130-SQSTM1 0 | WPMY1-TP53BP1-CLTA 0 | WPMY1-TUBA1B-RELA 0

O=C(NCc1ccccn1)Nc1nnc(-c2ccco2)o1
inactive: A549-ACTB-RAB5A 0 | A549-CANX-COX4 0 | A549-GM130-SQSTM1 0 | A549-TP53BP1-CLTA 0 | A549-TUBA1B-RELA 0 | HepG2-ACTB-RAB5A 0 | HepG2-CANX-COX4 0 | HepG2-GM130-SQSTM1 0 | HepG2-TP53BP1-CLTA 0 | HepG2-TUBA1B-RELA 0 | WPMY1-ACTB-RAB5A 0 | WPMY1-CANX-COX4 0 | WPMY1-GM130-SQSTM1 0 | WPMY1-TP53BP1-CLTA 0 | WPMY1-TUBA1B-RELA 0

CC(C)OC(=O)C(C)(C)Oc1ccc(C(=O)c2ccc(Cl)cc2)cc1 [Fenofibrate]
inactive: A549-ACTB-RAB5A 0 | A549-CANX-COX4 0 | A549-GM130-SQSTM1 0 | A549-TP53BP1-CLTA 0 | A549-TUBA1B-RELA 0 | HepG2-ACTB-RAB5A 0 | HepG2-CANX-COX4 0 | HepG2-GM130-SQSTM1 0 | HepG2-TP53BP1-CLTA 0 | HepG2-TUBA1B-RELA 0 | WPMY1-ACTB-RAB5A 0 | WPMY1-CANX-COX4 0 | WPMY1-GM130-SQSTM1 0 | WPMY1-TP53BP1-CLTA 0 | WPMY1-TUBA1B-RELA 0

CC(Oc1ccc(O)cc1)(P(=O)(O)O)P(=O)(O)O
inactive: A549-ACTB-RAB5A 0 | A549-CANX-COX4 0 | A549-GM130-SQSTM1 0 | A549-TP53BP1-CLTA 0 | A549-TUBA1B-RELA 0 | HepG2-ACTB-RAB5A 0 | HepG2-CANX-COX4 0 | HepG2-GM130-SQSTM1 0 | HepG2-TP53BP1-CLTA 0 | HepG2-TUBA1B-RELA 0 | WPMY1-ACTB-RAB5A 0 | WPMY1-CANX-COX4 0 | WPMY1-GM130-SQSTM1 0 | WPMY1-TP53BP1-CLTA 0 | WPMY1-TUBA1B-RELA 0

CCOc1cc([C@@H](CS(C)(=O)=O)N2C(=O)c3cccc(NC(C)=O)c3C2=O)ccc1OC [apremilast]
inactive: A549-ACTB-RAB5A 0 | A549-CANX-COX4 0 | A549-GM130-SQSTM1 0 | A549-TP53BP1-CLTA 0 | A549-TUBA1B-RELA 0 | HepG2-ACTB-RAB5A 0 | HepG2-CANX-COX4 0 | HepG2-GM130-SQSTM1 0 | HepG2-TP53BP1-CLTA 0 | HepG2-TUBA1B-RELA 0 | WPMY1-ACTB-RAB5A 0 | WPMY1-CANX-COX4 0 | WPMY1-GM130-SQSTM1 0 | WPMY1-TP53BP1-CLTA 0 | WPMY1-TUBA1B-RELA 0

C[C@H](NC(=O)CCc1nc2ccccc2c(=O)[nH]1)c1ccccc1
inactive: A549-ACTB-RAB5A 0 | A549-CANX-COX4 0 | A549-GM130-SQSTM1 0 | A549-TP53BP1-CLTA 0 | A549-TUBA1B-RELA 0 | HepG2-ACTB-RAB5A 0 | HepG2-CANX-COX4 0 | HepG2-GM130-SQSTM1 0 | HepG2-TP53BP1-CLTA 0 | HepG2-TUBA1B-RELA 0 | WPMY1-ACTB-RAB5A 0 | WPMY1-CANX-COX4 0 | WPMY1-GM130-SQSTM1 0 | WPMY1-TP53BP1-CLTA 0 | WPMY1-TUBA1B-RELA 0

CCOCCn1c(N2CCCN(C)CC2)nc2ccccc21 [emedastine]
inactive: A549-ACTB-RAB5A 0 | A549-CANX-COX4 0 | A549-GM130-SQSTM1 0 | A549-TP53BP1-CLTA 0 | A549-TUBA1B-RELA 0 | HepG2-ACTB-RAB5A 0 | HepG2-CANX-COX4 0 | HepG2-GM130-SQSTM1 0 | HepG2-TP53BP1-CLTA 0 | HepG2-TUBA1B-RELA 0 | WPMY1-ACTB-RAB5A 0 | WPMY1-CANX-COX4 0 | WPMY1-GM130-SQSTM1 0 | WPMY1-TP53BP1-CLTA 0 | WPMY1-TUBA1B-RELA 0

CC(C)NCC(O)c1ccc(NS(C)(=O)=O)cc1 (stereo not given) [sotalol]
inactive: A549-ACTB-RAB5A 0 | A549-CANX-COX4 0 | A549-GM130-SQSTM1 0 | A549-TP53BP1-CLTA 0 | A549-TUBA1B-RELA 0 | HepG2-ACTB-RAB5A 0 | HepG2-CANX-COX4 0 | HepG2-GM130-SQSTM1 0 | HepG2-TP53BP1-CLTA 0 | HepG2-TUBA1B-RELA 0 | WPMY1-ACTB-RAB5A 0 | WPMY1-CANX-COX4 0 | WPMY1-GM130-SQSTM1 0 | WPMY1-TP53BP1-CLTA 0 | WPMY1-TUBA1B-RELA 0

NC(=O)c1cccc(-c2cccc(OC(=O)NC3CCCCC3)c2)c1
inactive: A549-ACTB-RAB5A 0 | A549-CANX-COX4 0 | A549-GM130-SQSTM1 0 | A549-TP53BP1-CLTA 0 | A549-TUBA1B-RELA 0 | HepG2-ACTB-RAB5A 0 | HepG2-CANX-COX4 0 | HepG2-GM130-SQSTM1 0 | HepG2-TP53BP1-CLTA 0 | HepG2-TUBA1B-RELA 0 | WPMY1-ACTB-RAB5A 0 | WPMY1-CANX-COX4 0 | WPMY1-GM130-SQSTM1 0 | WPMY1-TP53BP1-CLTA 0 | WPMY1-TUBA1B-RELA 0
